Assay results taken from PubChem BioAssay (NCATS).
Values without a mark were called inactive. Records with an inconclusive call do not appear. Where a call stands in place of a potency, no number is given. Active and inactive are the calls of the source. Unless noted, calls come from the whole dose curve; as a rule, active = well fitted curve in the direction sought with a large enough effect; inconclusive = small, poorly fitted or top-dose-only effect, or another doubt; inactive = no such curve, though single readings can be large; an effect the other way counts as inactive or inconclusive.

How the values were obtained:
JEG-3 = test: Primary qHTS to identify gynecologic anti-cancer compounds using libraries of approved drugs and bioactive compounds (AID 1345084); details: Gynecologic cancer cell panel viability, ATPlite luminescence, 48 h; series mostly up to 57.5 µM; note: nearly all actives have a fitted effect of over 55% in size; note: potency is the fitted concentration of half-maximal effect
In short: (§1)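 Five-point cytotoxicity, 48 h drug exposure at 37 C, 5% CO2, on cells seeded 16 h beforehand. ATP content read by ATPlite luminescence.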

OV90 = test: as above; details: Gynecologic cancer cell panel viability, ATPlite luminescence, 48 h; series mostly up to 57.5 µM
In short: as §1

PA-1 = test: as above; details: Gynecologic cancer cell panel viability, ATPlite luminescence, 48 h; series mostly up to 57.5 µM
In short: as §1

SKOV3 = test: as above; details: Gynecologic cancer cell panel viability, ATPlite luminescence, 48 h; series mostly up to 57.5 µM
In short: as §1

Tov-21-G = test: as above; details: Gynecologic cancer cell panel viability, ATPlite luminescence, 48 h; series mostly up to 57.5 µM
In short: as §1

Tov112D = test: as above; details: Gynecologic cancer cell panel viability, ATPlite luminescence, 48 h; series mostly up to 57.5 µM
In short: as §1

[1] = qHTS assay to identify inhibitors of the type 1 interferon - major histocompatibility complex class I in skeletal muscle: Counter screen cell viability and HiBit confirmation (AID 1347412); details: iHSKM muscle cells + IFN-b, HiBiT or CellTiter-Glo, 24 h; note: potency is the fitted concentration of half-maximal effect; nearly all actives have a fitted effect of over 60% in size
In short: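 HLA-B*08:01–HiBiT knock-in immortalized human myoblasts (C25cl48) stimulated with 4.0 ng/ml human IFN-beta and dosed with compound in a 12-point 1:3 titration (top final 46 uM). After 24 hrs at 37 C, HiBiT lytic luminescence or CellTiter Glo ATP read out.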

[2] = molecular target: Nuclear receptor subfamily 1 group I member 2 (Rattus norvegicus) (UniProt Q9R1A7); test: qHTS assay for small molecule activators of the rat pregnane X receptor (rPXR) signaling pathway (AID 651751; call rule not given here); details: rPXR reporter cells, luciferase (One-Glo), 24 h
[3] = qHTS assay for small molecule activators of the human pregnane X receptor (PXR) signaling pathway (AID 720659; call rule not given here)

Chain of Nuclear receptor subfamily 1 group I member 2 (Rattus norvegicus) (Q9R1A7 whole entry, looked up): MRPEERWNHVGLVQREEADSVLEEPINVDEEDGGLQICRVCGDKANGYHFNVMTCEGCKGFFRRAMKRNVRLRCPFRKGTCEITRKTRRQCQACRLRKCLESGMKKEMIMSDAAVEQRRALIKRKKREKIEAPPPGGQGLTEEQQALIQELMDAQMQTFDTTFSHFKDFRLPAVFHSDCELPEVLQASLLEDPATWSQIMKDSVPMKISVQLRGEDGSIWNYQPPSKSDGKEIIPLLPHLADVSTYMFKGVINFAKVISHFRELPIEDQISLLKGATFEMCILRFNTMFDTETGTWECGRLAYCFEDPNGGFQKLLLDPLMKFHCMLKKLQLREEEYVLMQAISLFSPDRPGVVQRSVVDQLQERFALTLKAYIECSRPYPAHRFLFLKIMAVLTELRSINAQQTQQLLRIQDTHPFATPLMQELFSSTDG

SMILES: CC(=O)OC[C@H]1O[C@H](O[C@]2(CO)O[C@H](CO)[C@@H](OC(=O)/C=C/c3ccccc3)[C@@H]2O)[C@H](O)[C@@H](O)[C@@H]1O
- Potency (JEG-3): inactive
- Potency (OV90): inactive
- Potency (PA-1): inactive
- Potency (SKOV3): inactive
- Potency (Tov-21-G): inactive
- Potency (Tov112D): inactive

SMILES: CCOc1ccc2nc(SCCN3CCOCC3)[nH]c2c1
- Potency (JEG-3): inactive
- Potency (OV90): inactive
- Potency (PA-1): inactive
- Potency (SKOV3): inactive
- Potency (Tov-21-G): inactive
- Potency (Tov112D): inactive

SMILES: COc1cc(O)cc(C)c1C(=O)O[C@@H]1[C@H](O)[C@@H](CO)O[C@H]1n1ccc(=O)[nH]c1=O
- Potency (JEG-3): inactive
- Potency (OV90): inactive
- Potency (PA-1): 3.98 µM (active)
- Potency (SKOV3): inactive
- Potency (Tov112D): inactive

SMILES: CC(=O)O[C@@](C)(C(=O)/C=C/C(C)(C)O)[C@H]1[C@H](O)C[C@@]2(C)[C@@H]3CC=C4[C@@H](C=C(O)C(=O)C4(C)C)[C@]3(C)C(=O)C[C@]12C
- Potency (JEG-3): inactive
- Potency (OV90): 4.47 µM (active)
- Potency (PA-1): 11.2 µM (active)
- Potency (Tov-21-G): 2.82 µM (active)

SMILES: COc1cc2c(NC3CCN(CC4CCCCC4)CC3)nc(N3CCCN(C(C)C)CC3)nc2cc1OCCCN1CCCCC1
- Potency (JEG-3): 5.62 µM (active)
- Potency (OV90): 3.16 µM (active)
- Potency (PA-1): 5.62 µM (active)
- Potency (SKOV3): 3.98 µM (active)
- Potency (Tov-21-G): 20 µM (active)
- Potency (Tov112D): 7.94 µM (active)
- Potency ([1]; Viability): 24.9 µM (active)

SMILES: COc1cc2ncnc(Nc3ccc(O)cc3)c2cc1OC
- Potency (JEG-3): inactive
- Potency (OV90): inactive
- Potency (PA-1): inactive
- Potency (SKOV3): inactive
- Potency (Tov112D): inactive

SMILES: CC1(C)CC[C@@]2(C(=O)O[C@@H]3O[C@H](CO)[C@@H](O)[C@H](O)[C@H]3O)C(C1)C1=CCC3[C@@]4(C)CC[C@@H](O[C@@H]5O[C@H](C(=O)O)[C@@H](O[C@@H]6OC[C@@H](O)[C@H](O)[C@H]6O)[C@H](O[C@@H]6OC[C@](O)(CO)[C@H]6O)[C@H]5O)C(C)(C)C4CC[C@@]3(C)[C@]1(C)C[C@H]2O (stereo partly drawn)
- activity change, negative = cytotoxicity (JEG-3): -1.03% [at 11.6 µM]
- activity change, negative = cytotoxicity (OV90): -1.26% [at 11.6 µM]
- activity change, negative = cytotoxicity (PA-1): -34.8% [at 11.6 µM]
- activity change, negative = cytotoxicity (SKOV3): -2.96% [at 11.6 µM]
- activity change, negative = cytotoxicity (Tov112D): -29.7% [at 11.6 µM]

SMILES: CCN1CCN(Cc2ccc(NC(=O)c3ccc(C)c(/C=C/c4cnc5[nH]ccc5c4OC)c3)cc2C(F)(F)F)CC1
- Potency (JEG-3): inactive
- Potency (OV90): 17.8 µM (active)
- Potency (PA-1): 5.62 µM (active)
- Potency (SKOV3): 8.91 µM (active)
- Potency (Tov-21-G): 2.51 µM (active)
- Potency ([1]; HiBiT): 6.25 µM (active)
- Potency ([1]; Viability): 14 µM (active)

SMILES: COc1ccc(C2=N[C@@H](c3ccc(Cl)cc3)[C@@H](c3ccc(Cl)cc3)N2C(=O)N2CCNC(=O)C2)c(OC(C)C)c1
- Potency (JEG-3): inactive
- Potency (OV90): inactive
- Potency (PA-1): 14.1 µM (active)
- Potency (SKOV3): inactive
- Potency (Tov112D): inactive

SMILES: CNC(=O)c1ccccc1Nc1cc(Nc2ccc(N3CCOCC3)cc2OC)ncc1C(F)(F)F
- Potency (JEG-3): inactive
- Potency (OV90): inactive
- Potency (PA-1): 15.8 µM (active)
- Potency (SKOV3): inactive
- Potency (Tov112D): inactive

SMILES: C=CC(C)(O)C(O)CC1C(C)(O)C(O)C(O)C2C(C)(C)CCCC21C (stereo not drawn)
- Potency (JEG-3): inactive
- Potency (OV90): inactive
- Potency (PA-1): inactive
- Potency (SKOV3): inactive
- Potency (Tov-21-G): inactive
- Potency (Tov112D): inactive

SMILES: Oc1ccc2nc(CN3CCC(Cc4ccccc4F)CC3)[nH]c2c1
- Potency (JEG-3): inactive
- Potency (OV90): inactive
- Potency (PA-1): inactive
- Potency (SKOV3): inactive
- Potency (Tov-21-G): inactive
- Potency (Tov112D): inactive

SMILES: C/C=C1\[C@H](O[C@@H]2O[C@H](CO)[C@@H](O)[C@H](O)[C@H]2O)OC=C(C(=O)OC)[C@H]1CC(=O)O
- Potency (JEG-3): inactive
- Potency (OV90): inactive
- Potency (PA-1): inactive
- Potency (SKOV3): inactive
- Potency (Tov-21-G): inactive
- Potency (Tov112D): inactive

SMILES: C=C(C)C(=O)OC1C(OC(C)=O)/C(C=O)=C\CC/C(CO)=C/C2OC(=O)C(=C)C21 (stereo not drawn)
- Potency (JEG-3): inactive
- Potency (OV90): inactive
- Potency (PA-1): inactive
- Potency (SKOV3): inactive
- Potency (Tov112D): inactive

SMILES: CC[C@H]1OC(=O)[C@](C)(F)C(=O)[C@H](C)[C@@H](O[C@@H]2O[C@H](C)C[C@H](N(C)C)[C@H]2O)[C@](C)(OC)C[C@@H](C)C(=O)[C@@H](C)[C@H]2N(CCCCn3cc(-c4cccc(N)c4)nn3)C(=O)O[C@]12C
- Potency (JEG-3): inactive
- Potency (OV90): inactive
- Potency (PA-1): inactive
- Potency (SKOV3): inactive
- Potency (Tov112D): inactive

SMILES: N#CC(c1ccnc(OCc2ccc(CN3CCOCC3)cc2)n1)c1nc2ccccc2s1 (stereo not drawn)
- Potency (JEG-3): 10 µM (active)
- Potency (OV90): 7.94 µM (active)
- Potency (PA-1): inactive
- Potency (SKOV3): 7.94 µM (active)
- Potency (Tov112D): inactive

SMILES: C=CC1C(OC2OC(CO)C(O)C(O)C2O)OC=C(C(=O)OC)C1CC1CC(=O)CC(CCc2ccc(O)cc2)O1 (stereo not drawn)
- Potency (JEG-3): inactive
- Potency (OV90): inactive
- Potency (PA-1): inactive
- Potency (SKOV3): inactive
- Potency (Tov112D): inactive

SMILES: COC1C(=O)CCC2(CO2)C1(O)C1(C)OC1CC=C(C)C (stereo not drawn)
- Potency (JEG-3): inactive
- Potency (OV90): inactive
- Potency (PA-1): inactive
- Potency (SKOV3): inactive
- Potency (Tov112D): inactive

SMILES: COc1c(/C=C/C(C)(C)O)ccc2c1C(=O)OCc1cc(C)cc(O)c1O2
- Potency (JEG-3): inactive
- Potency (OV90): inactive
- Potency (PA-1): inactive
- Potency (Tov-21-G): inactive
- Potency (Tov112D): inactive

SMILES: C[C@H](NC(c1cccc2[nH]c(=O)c(=O)[nH]c12)P(=O)(O)O)c1ccc(Br)cc1 (stereo partly drawn)
- Potency (JEG-3): inactive
- Potency (OV90): inactive
- Potency (PA-1): inactive
- Potency (SKOV3): inactive
- Potency (Tov-21-G): inactive
- Potency (Tov112D): inactive

SMILES: CC(=O)O[C@@H]1CC(C)=C2[C@H]1[C@H](C)CC[C@H]2/C=C(\C)C(=O)O
- Potency (JEG-3): inactive
- Potency (OV90): inactive
- Potency (PA-1): inactive
- Potency (SKOV3): inactive
- Potency (Tov-21-G): inactive
- Potency (Tov112D): inactive
- max response [2]: -4.19%
- outcome [3]: inactive

SMILES: COC(=O)C[C@H]1C(C)(C)[C@H](OC(C)=O)C2CC3=C4CC(=O)O[C@@H](c5ccoc5)[C@]4(C)CCC3[C@@]1(C)C2=O (stereo partly drawn)
- Potency (JEG-3): inactive
- Potency (OV90): inactive
- Potency (PA-1): inactive
- Potency (SKOV3): inactive
- Potency (Tov-21-G): inactive
- Potency (Tov112D): inactive
